Sampled rows, rich in hits. Any-hit rate of the full collection: about 2.5%.
CRFR2-BP antag: antagonists of CRF-binding protein/CRF-R2 receptor complex; 350,000 tested, 0.59% active; inhibition, % at 11.8 µM; AID 588475; HEK293 CRF-R2/CRF-BP, CRF-induced calcium fluorescence;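 active = inhibition of the ligand-induced calcium signal above about 50% at the single tested concentration, limit read from the data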
H9c2 TAG inh: inhibitors of triacylglycerol accumulation; H9c2 cells, Nile Red lipid (TAG) fluorescence; cells loaded with 200 µM oleic acid; inhibition, % at 12.5 µM; 230,000 tested, 0.66% active; AID 651582;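 active = pattern-corrected inhibition of lipid staining of at least 50% with the nuclear-stain viability signal not falling by more than 50%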
Cardio protect: protects H9c2 cardiomyocytes from peroxide injury | H2O2 injury protection, ATPLite, 2 h | protection from H2O2 cell death, % at 20 µM | 360,000 tested, 0.63% active | AID 588492;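 active = compounds giving at least 50% protection of heart cells from peroxide-induced death in the single-dose screen, raw or plate-pattern-corrected value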
iPSC survival up: increases survival of single human iPS cells. AID 602274. 360,000 tested, 0.044% active. hiPSC single-cell survival, ATPlite luminescence; 100% = ROCK inhibitor wells, 0% = DMSO. survival enhancement, % at 20 µM; in the data active = survival enhancement above about 18%;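 also: cells exposed to compounds for 16 hours before the ATP read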
CRFR2-BP ag: agonists of human CRF-binding protein/CRF-R2 receptor complex | 350,000 tested, 0.46% active | AID 588473 | HEK293 CRF-R2/CRF-BP, calcium dye fluorescence (FLIPR); percent of saturating CRF peptide response | activation, % at 13.2 µM;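 active = activation of at least 50%, plus an integration ratio under a set limit after plate pattern correction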
SKN-1 block: C. elegans SKN-1 inhibition | C. elegans VP596 Pgst-4::GFP/RFP ratio, acrylamide-induced, 24 h | AID 624304 | inhibition, % at 21.8 µM | 360,000 tested, 0.49% active;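 active = interference check ratio from 0.5 to 1.5 plus GFP to RFP signal ratio inhibition reaching or exceeding a fixed threshold, cut at about 30% in these data, passing the limit was not always enough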
Hits are given with their value.

For CC(C)(C)OC(=O)NCC12C=CC(O1)C1C(=O)N(Cc3ccccc3)C(=O)C12 (stereo unspecified) the results were CRFR2-BP antag inactive, H9c2 TAG inh inactive, Cardio protect 80.4, iPSC survival up inactive, CRFR2-BP ag inactive and SKN-1 block 37.0.
For COc1cc(/C=C/C=C2/CC/C(=C/C=C/c3ccc(O)c(OC)c3)C2=O)ccc1O the results were CRFR2-BP antag inactive, H9c2 TAG inh inactive, Cardio protect inactive, iPSC survival up inactive, CRFR2-BP ag inactive and SKN-1 block inactive.
Screening CC(=O)OC[C@]12CC[C@H]3[C@@](C)(CC[C@H]4C(C)(C)CCC[C@]34C)[C@@H]1CC(C1=CC(=O)OC1O)O2 (stereo partly specified) returned Cardio protect inactive, iPSC survival up inactive and SKN-1 block inactive.
Screening COc1ccc(NC(=O)C(c2cc3ccccc3o2)n2c(=O)c(-c3cc4ccccc4[nH]3)nc3ccccc32)cc1 (stereo unspecified) returned SKN-1 block inactive.
COc1ccc(CCNC(=O)C(=O)NCC2OCCN2S(=O)(=O)c2ccc(OC)cc2)cc1 (stereo unspecified) was read as CRFR2-BP antag 64, H9c2 TAG inh inactive, Cardio protect inactive, iPSC survival up inactive, CRFR2-BP ag inactive and SKN-1 block inactive.
`CCc1cc(C(=O)Nc2cc(S(=O)(=O)N3CCCCC3)ccc2N2CCN(C)CC2)sc1C` gave CRFR2-BP antag inactive, H9c2 TAG inh inactive, Cardio protect inactive, iPSC survival up inactive, CRFR2-BP ag inactive and SKN-1 block inactive.
`CC(=O)c1ccc(-c2[nH]c3ccccc3c2CCN2C(=O)c3ccccc3C2=O)cc1` gave CRFR2-BP antag inactive, H9c2 TAG inh inactive, Cardio protect 65, iPSC survival up inactive, CRFR2-BP ag inactive and SKN-1 block inactive.
`CCCCCCCCCCCCCCCC[N+](C)(C)Cc1ccc(F)cc1` gave CRFR2-BP antag inactive, H9c2 TAG inh 109, Cardio protect inactive, iPSC survival up inactive, CRFR2-BP ag inactive and SKN-1 block inactive.
Cc1cn2c(N)c(/C=C3\C=Nc4ccccc43)c(=O)nc2s1 was read as CRFR2-BP antag inactive, H9c2 TAG inh inactive, Cardio protect inactive, iPSC survival up inactive, CRFR2-BP ag inactive and SKN-1 block inactive.
Screening O=[N+]([O-])c1cccc(S(=O)(=O)N2CCCCC2c2cccnc2)c1 (stereo unspecified) returned CRFR2-BP antag inactive, Cardio protect inactive, iPSC survival up inactive, CRFR2-BP ag inactive and SKN-1 block inactive.
Screening COc1ccc(/C=C/C(=O)OCC(=O)N2CCCCCC2)c(OC)c1 returned CRFR2-BP antag inactive, H9c2 TAG inh inactive, Cardio protect inactive, iPSC survival up inactive, CRFR2-BP ag inactive and SKN-1 block inactive.
For CCn1c(SCC(=O)Nc2oc(C)c3c(C)n[nH]c(=O)c23)nnc1-c1ccco1 the results were CRFR2-BP antag inactive, H9c2 TAG inh inactive, Cardio protect inactive, iPSC survival up inactive, CRFR2-BP ag inactive and SKN-1 block inactive.
`COc1ccc2noc3c2c1C(=O)c1ccccc1-3` gave CRFR2-BP antag inactive, H9c2 TAG inh inactive, Cardio protect inactive, iPSC survival up inactive, CRFR2-BP ag 168.6 and SKN-1 block inactive.
Screening COc1ccccc1CNc1nc(Nc2ccc(C)cc2C)c2sccc2n1 returned H9c2 TAG inh inactive, Cardio protect inactive, iPSC survival up inactive and SKN-1 block inactive.
For C=C[C@@]1(C)CC(=O)[C@]2(O)[C@@]3(C)[C@@H](O)CCC(C)(C)[C@@H]3[C@H](O)[C@H](OC(C)=O)[C@@]2(C)O1 the results were CRFR2-BP antag inactive, H9c2 TAG inh inactive, Cardio protect 70.7, iPSC survival up inactive, CRFR2-BP ag inactive and SKN-1 block inactive.
Screening CCCCCCCOC(=O)C[N+](C)(C)CCOC1CC2CCC1(C)C2(C)C (stereo unspecified) returned CRFR2-BP antag inactive, H9c2 TAG inh inactive, Cardio protect inactive, iPSC survival up inactive, CRFR2-BP ag 111 and SKN-1 block inactive.
O=C(Nc1nnc(S(=O)(=O)N2CCCCC2)s1)c1cccc(Br)c1 was read as CRFR2-BP antag 58, H9c2 TAG inh inactive, Cardio protect inactive, iPSC survival up inactive, CRFR2-BP ag inactive and SKN-1 block inactive.
Screening CC(C)c1ccc(C(C(C(=O)c2ccccc2)N2CCOCC2)N2CCOCC2)cc1 (stereo unspecified) returned CRFR2-BP antag inactive, H9c2 TAG inh inactive, Cardio protect inactive, iPSC survival up inactive, CRFR2-BP ag inactive and SKN-1 block inactive.
For CC(C)CC(C(=O)NC(=O)NCc1ccccc1)N1C(=O)c2ccccc2C1=O (stereo unspecified) the results were CRFR2-BP antag inactive, H9c2 TAG inh inactive, Cardio protect inactive, iPSC survival up inactive, CRFR2-BP ag inactive and SKN-1 block inactive.
Screening Cc1c(C=O)c2ccccn2c1C(=O)c1ccc(Cl)c([N+](=O)[O-])c1 returned CRFR2-BP antag inactive, H9c2 TAG inh inactive, Cardio protect 51.2, iPSC survival up inactive, CRFR2-BP ag inactive and SKN-1 block inactive.
CC1SC(=S)N(c2ccc(N(C)C)cc2)C1=O (stereo unspecified) was read as CRFR2-BP antag inactive, Cardio protect inactive, iPSC survival up inactive, CRFR2-BP ag inactive and SKN-1 block inactive.
For CCOC(=O)N1CCN(c2c(NCc3ccccc3Cl)c(=O)c2=O)CC1 the results were CRFR2-BP antag inactive, H9c2 TAG inh inactive, Cardio protect inactive, iPSC survival up inactive, CRFR2-BP ag inactive and SKN-1 block inactive.
O=c1[nH]c2c(c3c1CCCC3)CCCC2 was read as CRFR2-BP antag inactive, Cardio protect 74.4, iPSC survival up inactive, CRFR2-BP ag inactive and SKN-1 block inactive.
`CC(C)(C)CC(=O)Nc1nnc(C(F)(F)F)s1` gave CRFR2-BP antag inactive, H9c2 TAG inh inactive, Cardio protect inactive, iPSC survival up inactive, CRFR2-BP ag inactive and SKN-1 block inactive.
`Cc1c(CCOC(=O)C23CC4(C)CC(C)(CC(C)(C4)C2)C3)sc[n+]1CC(=O)c1ccccc1` gave CRFR2-BP antag inactive, H9c2 TAG inh inactive, Cardio protect inactive, iPSC survival up inactive, CRFR2-BP ag inactive and SKN-1 block 38.
Screening Cc1ccc(CNC(=O)c2ccc3c(=O)c(O)c(-c4ccc(C)cc4)[nH]c3c2)cc1 returned CRFR2-BP antag inactive, H9c2 TAG inh inactive, Cardio protect 59, iPSC survival up inactive, CRFR2-BP ag inactive and SKN-1 block inactive.
`COc1cccc(CNc2ccc([N+](=O)[O-])cc2C)c1` gave CRFR2-BP antag 58, H9c2 TAG inh inactive, Cardio protect inactive, iPSC survival up inactive, CRFR2-BP ag inactive and SKN-1 block inactive.
For CC(C)N1CCCC(C)(C(=O)Nc2cccc(Oc3ccccc3)c2)C1 (stereo unspecified) the results were H9c2 TAG inh inactive, Cardio protect inactive, iPSC survival up inactive and SKN-1 block inactive.

Screening data as filed in PubChem BioAssay.
